Measurements published in PubChem BioAssay (EPA / NIEHS).
“And” between values parts separate entries of the source, which are not always exact repeats. Identical values can stand only once. More than one record can exist for a structure, and the calls need not agree. The source made the active and inactive calls. How the source made its calls: active means hit-call score of the fitted dose curve at least 0.9, where 1 is the maximum; inactive means score below 0.9.

How the values were obtained:
[1] = read-out: Thrombomodulin, THBD (gene 7056); test: BSK_CASM3C_Thrombomodulin: BioMAP Diversity Plus: CASM3C Assay for Thrombomodulin Biomarker Activity (AID 2283051); conditions: primary human coronary artery smooth muscle cells; actives raise or lower the signal;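 further: thrombomodulin protein level measured by ELISA 24 h after dosing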
[2] = read-out: Tissue Factor, F3 (gene 2152); test: BSK_CASM3C_TissueFactor: BioMAP Diversity Plus: CASM3C Assay for Tissue Factor Biomarker Activity (AID 2283052); conditions: primary human coronary artery smooth muscle cells; actives raise or lower the signal;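 further: cell surface tissue factor protein level read by ELISA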
[3] = read-out: Interferon-gamma inducible Protein 10 (IP10), CXCL10 (gene 3627); test: BSK_hDFCGF_IP10: BioMAP Diversity Plus: hDFCGF Assay for Interferon-gamma inducible Protein 10 (IP10) Biomarker Activity (AID 2283053); conditions: primary human foreskin fibroblasts; actives raise or lower the signal
In short: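 Primary human foreskin fibroblasts exposed to chemicals for 24 h. IP-10 measured by ELISA; changes fitted bidirectionally against DMSO baseline.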

[4] = read-out: Urokinase-type plasminogen activator receptor (uPAR), PLAUR (gene 5329); test: BSK_CASM3C_uPAR: BioMAP Diversity Plus: CASM3C Assay for Urokinase-type plasminogen activator receptor (uPAR) Biomarker Activity (AID 2283054); conditions: primary human coronary artery smooth muscle cells; actives raise or lower the signal;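 further: cell-surface uPAR protein level quantified by ELISA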
[5] = read-out: Vascular cell adhesion molecule 1 (VCAM1), VCAM1 (gene 7412); test: BSK_CASM3C_VCAM1: BioMAP Diversity Plus: CASM3C Assay for Vascular cell adhesion molecule 1 (VCAM1) Biomarker Activity (AID 2283055); conditions: primary human coronary artery smooth muscle cells; actives raise or lower the signal;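 further: VCAM-1 protein level quantified by ELISA on the cells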
[6] = read-out: Collagen III, COL3A1 (gene 1281); test: BSK_hDFCGF_CollagenIII: BioMAP Diversity Plus: hDFCGF Assay for Collagen III Biomarker Activity (AID 2283056); conditions: primary human foreskin fibroblasts; actives raise or lower the signal
In short: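 Human foreskin primary fibroblasts were exposed to test chemicals for 24 h, after which collagen III was quantified by ELISA. Activity was fitted bidirectionally against DMSO as negative control and baseline.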

[7] = read-out: Epidermal growth factor receptor (EGFR), EGFR (gene 1956); test: BSK_hDFCGF_EGFR: BioMAP Diversity Plus: hDFCGF Assay for Epidermal growth factor receptor (EGFR) Biomarker Activity (AID 2283057); conditions: primary human foreskin fibroblasts; actives raise or lower the signal
In short: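 Primary human foreskin fibroblasts (hDFCGF system), sampled 24 h after dosing; EGFR quantified by ELISA. Bidirectional fit relative to DMSO baseline; SRB total-protein staining in parallel cultures for cytotoxicity.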

[8] = read-out: Interleukin-8 (IL8), CXCL8 (gene 3576); test: BSK_hDFCGF_IL8: BioMAP Diversity Plus: hDFCGF Assay for Interleukin-8 (IL8) Biomarker Activity (AID 2283058); conditions: primary human foreskin fibroblasts; actives raise or lower the signal
In short: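 hDFCGF human dermal fibroblasts; 24 h chemical exposure; IL-8 by ELISA; bidirectional curve fit vs DMSO baseline; gain or loss of signal scored.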

[9] = BSK_hDFCGF_Proliferation: Cell Proliferation Assessment in the BioMAP Diversity Plus: hDFCGF Assay (AID 2283059); conditions: primary human foreskin fibroblasts;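 further: curves fitted for both rise and fall of signal versus DMSO baseline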
In short: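 Steps: dose primary human dermal fibroblasts (foreskin); […] fix in 10% TCA; stain with 0.1% SRB; read 560 nm; fit gain or loss of signal against DMSO.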

[10] = read-out: Macrophage colony-stimulating factor (MCSF), CSF1 (gene 1435); test: BSK_hDFCGF_MCSF: BioMAP Diversity Plus: hDFCGF Assay for Macrophage colony-stimulating factor (MCSF) Biomarker Activity (AID 2283060); conditions: primary human foreskin fibroblasts; actives raise or lower the signal
In short: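 Human foreskin primary fibroblasts were treated with test chemical for 24 h, and M-CSF was then measured by ELISA. Data were fitted bidirectionally against DMSO as the negative control and activity baseline.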

Measured: AC50

CCCCOC(=O)c1ccccc1C(=O)OCCCC
inactive: [1] | [2] | [4] | [5] | [6] | [7] | [8] | [9] | [10]
active: [1] 11 µM | [3] 13.9 µM and 11.8 µM | [6] 10.9 µM | [10] 12 µM

COc1ccc(C(c2ccc(OC)cc2)C(Cl)(Cl)Cl)cc1
active: [1] 13.1 µM | [3] 20 µM | [9] 6.21 µM | [10] 9.16 µM
inactive: [2] | [4] | [5] | [6] | [8]

N#Cc1cc(Br)c(O)c(Br)c1
inactive: [1] | [2] | [5] | [6] | [8] | [9] | [10]
active: [3] 10.9 µM | [4] 0.405 µM

COc1cnc(OC)n2nc(NS(=O)(=O)c3c(OCC(F)F)cccc3C(F)(F)F)nc12
inactive: [1] | [2] | [3] | [4] | [5] | [6] | [8] | [9] | [10]

CCCCC(CC)COC(=O)c1ccccc1C(=O)OCC(CC)CCCC (stereo not given)
inactive: [1] | [2] | [4] | [5] | [6] | [8] | [10]
active: [3] 16.6 µM | [9] 4.85 µM

O=C(Nc1ccccc1)Nc1ccnc(Cl)c1
inactive: [1] | [2] | [3] | [4] | [5] | [6] | [8] | [9] | [10]

COC(=O)N(OC)c1ccccc1COc1ccn(-c2ccc(Cl)cc2)n1
inactive: [2] | [3] | [4]
active: [1] 31.2 µM | [5] 11.7 µM | [6] 0.8 µM | [8] 5.63 µM | [9] 1.84 µM | [10] 20 µM

O=C(O)c1nc(Cl)ccc1Cl
inactive: [1] | [2] | [3] | [4] | [5] | [6] | [8] | [9] | [10]

CCOP(=S)(OCC)SCn1c(=O)oc2cc(Cl)ccc21
inactive: [2] | [3] | [4] | [5] | [8]
active: [1] 19.9 µM | [6] 20 µM | [9] 15.5 µM | [10] 14.3 µM

CCCC1COC(Cn2cncn2)(c2ccc(Cl)cc2Cl)O1 (stereo not given)
active: [1] 7.5 µM | [9] 4.49 µM
inactive: [2] | [3] | [4] | [5] | [6] | [8] | [10]

CC(C)C1(C)N=C(c2nc3ccccc3cc2C(=O)O)NC1=O (stereo not given)
inactive: [1] | [2] | [3] | [4] | [5] | [6] | [8] | [9] | [10]

CC(C)Oc1cc(-n2nc(C(C)(C)C)oc2=O)c(Cl)cc1Cl
active: [1] 25.7 µM | [3] 29.8 µM | [9] 29.5 µM | [10] 15.2 µM
inactive: [2] | [4] | [5] | [6] | [8]

CC1=C(C(=O)Nc2ccccc2)SCCO1
inactive: [1] | [2] | [3] | [4] | [5] | [6] | [8] | [9] | [10]

CCc1nn(C)c(C(=O)NCc2ccc(C(C)(C)C)cc2)c1Cl
inactive: [2] | [4] | [5]
active: [1] 13.2 µM | [3] 28.8 µM | [6] 20 µM | [8] 35.4 µM | [9] 20 µM | [10] 23.9 µM

N#Cc1nn(-c2c(Cl)cc(C(F)(F)F)cc2Cl)c(N)c1S(=O)C(F)(F)F (stereo not given)
inactive: [2] | [4] | [6] | [8] | [9] | [10]
active: [1] 21.9 µM | [3] 2.24 µM | [5] 23.6 µM

Oc1ccccc1-c1ccccc1
inactive: [1] | [2] | [3] | [4] | [5] | [6] | [8] | [9] | [10]

CCOC(=O)C(Cl)Cc1cc(-n2nc(C)n(C(F)F)c2=O)c(F)cc1Cl (stereo not given)
inactive: [1] | [2] | [3] | [4] | [5] | [6] | [8] | [9] | [10]

COC(=O)c1ccccc1C(=O)OC
inactive: [1] | [2] | [3] | [4] | [5] | [6] | [8] | [9] | [10]

Cc1ccc(-c2c(Cl)nc(C#N)n2S(=O)(=O)N(C)C)cc1
active: [3] 6.3 µM | [6] 13.9 µM | [9] 17 µM | [10] 14.3 µM
inactive: [1] | [2] | [4] | [5] | [8]

N#CC(CCc1ccc(Cl)cc1)(Cn1cncn1)c1ccccc1 (stereo not given)
inactive: [1] | [2] | [3] | [4] | [5] | [6] | [8] | [10]
active: [9] 1.78 µM

CCCCNC(=O)n1c(NC(=O)OC)nc2ccccc21
active: [1] 17.4 µM | [3] 33.8 µM | [9] 15 µM
inactive: [2] | [4] | [5] | [6] | [8] | [10]

C#CCOS(=O)OC1CCCCC1Oc1ccc(C(C)(C)C)cc1 (stereo not given)
inactive: [2] | [5]
active: [1] 5.22 µM | [3] 7.97 µM | [4] 11.2 µM | [6] 1.27 µM | [8] 15.3 µM | [9] 2.73 µM | [10] 4.84 µM

CC1COC(Cn2cncn2)(c2ccc(Oc3ccc(Cl)cc3)cc2Cl)O1 (stereo not given)
active: [1] 16.1 µM | [3] 37.9 µM | [6] 28.1 µM | [8] 34.5 µM | [9] 25 µM | [10] 32.2 µM
inactive: [2] | [4] | [5]

CCNc1nc(Cl)nc(NCC)n1
inactive: [1] | [2] | [3] | [4] | [5] | [6] | [8] | [9] | [10]

COC(=O)C=C(C)OP(=O)(OC)OC
active: [10] 0.157 µM
inactive: [1] | [2] | [3] | [4] | [5] | [6] | [8] | [9]

CON(C)C(=O)Nc1ccc(Cl)c(Cl)c1
inactive: [1] | [2] | [3] | [4] | [5] | [6] | [8] | [9] | [10]

Cc1c(F)c(F)c(COC(=O)C2C(/C=C(\Cl)C(F)(F)F)C2(C)C)c(F)c1F (stereo not given)
active: [1] 14 µM | [9] 10.8 µM | [10] 3.03 µM
inactive: [2] | [3] | [4] | [5] | [6] | [8]

C=CCC1=C(C)[C@@H](OC(=O)[C@@H]2[C@@H](C=C(C)C)C2(C)C)CC1=O
inactive: [1] | [2] | [4] | [5]
active: [3] 32.6 µM | [6] 30.9 µM | [9] 33.1 µM | [10] 32.2 µM
